Legend:
Assay in all cases: DAPPL (digital affinity profiling via proximity ligation, sequencing); 10 mM Tris-HCl pH 7.5, 50 mM NaCl, 1 mM DTT, 4% glycerol, room temperature, 30 min; GST-TFs on glutathione beads, 16-mer random dsDNA library, 0.1% formaldehyde crosslink after washing; high values mean tight binding
Conditions in all cases: protein: recombinant; tags: N-terminal GST; dsDNA, one strand shown
FLI1 = target: T1, FLI1 (Homo sapiens, UniProt Q01543 1-452)
T1 sequence: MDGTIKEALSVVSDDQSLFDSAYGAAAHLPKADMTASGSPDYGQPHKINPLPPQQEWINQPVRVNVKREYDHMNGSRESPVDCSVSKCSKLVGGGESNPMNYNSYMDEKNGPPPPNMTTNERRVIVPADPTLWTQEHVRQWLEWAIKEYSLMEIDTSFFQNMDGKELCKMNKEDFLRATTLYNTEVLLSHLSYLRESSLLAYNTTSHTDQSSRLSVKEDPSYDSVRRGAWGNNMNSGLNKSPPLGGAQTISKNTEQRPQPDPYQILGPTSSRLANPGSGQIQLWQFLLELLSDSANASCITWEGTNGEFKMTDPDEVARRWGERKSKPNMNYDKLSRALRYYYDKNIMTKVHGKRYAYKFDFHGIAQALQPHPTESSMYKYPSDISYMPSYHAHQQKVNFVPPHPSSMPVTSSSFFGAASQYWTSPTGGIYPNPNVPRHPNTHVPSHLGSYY
Outline: (§1)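 Each value of binding signal is a hexamer's read frequency for a factor divided by the same hexamer's frequency in the tag-only sample. Barcoded, bead-captured GST fusions of human transcription factors made in yeast were pooled with that sample and incubated with 200 nmole of a random double-stranded 16-mer DNA library in Tris/NaCl/DTT/glycerol buffer at room temperature for 30 min. Washing, 0.1% formaldehyde crosslinking, proximity ligation, PCR and Illumina NextSeq500 sequencing followed.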

ELK1 = target: T2, ELK1 (Homo sapiens, UniProt P19419 1-428)
T2 sequence: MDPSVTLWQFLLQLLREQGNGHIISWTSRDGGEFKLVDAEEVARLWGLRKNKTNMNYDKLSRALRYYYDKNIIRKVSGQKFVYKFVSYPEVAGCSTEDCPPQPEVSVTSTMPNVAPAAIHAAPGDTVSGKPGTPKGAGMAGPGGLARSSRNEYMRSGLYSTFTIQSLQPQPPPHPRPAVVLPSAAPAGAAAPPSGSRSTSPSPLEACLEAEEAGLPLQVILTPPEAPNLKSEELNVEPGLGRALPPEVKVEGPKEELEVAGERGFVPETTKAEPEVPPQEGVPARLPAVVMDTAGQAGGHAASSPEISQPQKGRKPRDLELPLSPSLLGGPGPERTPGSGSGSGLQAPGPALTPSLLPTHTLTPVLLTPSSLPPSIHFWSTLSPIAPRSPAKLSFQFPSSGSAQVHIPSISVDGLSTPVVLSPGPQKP
Outline: as §1

GABPA = target: T3, GABPA (Homo sapiens, UniProt Q06546 1-454)
T3 sequence: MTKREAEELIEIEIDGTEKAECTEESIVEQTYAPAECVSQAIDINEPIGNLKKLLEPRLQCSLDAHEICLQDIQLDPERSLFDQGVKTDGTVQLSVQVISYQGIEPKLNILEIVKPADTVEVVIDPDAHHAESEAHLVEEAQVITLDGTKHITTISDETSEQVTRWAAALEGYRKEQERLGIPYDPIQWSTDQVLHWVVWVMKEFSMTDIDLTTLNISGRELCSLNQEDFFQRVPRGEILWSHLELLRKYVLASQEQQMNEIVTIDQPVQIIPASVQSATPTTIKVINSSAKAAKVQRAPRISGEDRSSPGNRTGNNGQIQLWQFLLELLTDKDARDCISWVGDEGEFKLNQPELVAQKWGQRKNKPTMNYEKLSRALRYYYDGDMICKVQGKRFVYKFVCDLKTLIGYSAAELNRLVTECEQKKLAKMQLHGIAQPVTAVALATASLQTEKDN
Outline: as §1

ERG = target: T4, ERG (Homo sapiens, UniProt P11308 1-479)
T4 sequence: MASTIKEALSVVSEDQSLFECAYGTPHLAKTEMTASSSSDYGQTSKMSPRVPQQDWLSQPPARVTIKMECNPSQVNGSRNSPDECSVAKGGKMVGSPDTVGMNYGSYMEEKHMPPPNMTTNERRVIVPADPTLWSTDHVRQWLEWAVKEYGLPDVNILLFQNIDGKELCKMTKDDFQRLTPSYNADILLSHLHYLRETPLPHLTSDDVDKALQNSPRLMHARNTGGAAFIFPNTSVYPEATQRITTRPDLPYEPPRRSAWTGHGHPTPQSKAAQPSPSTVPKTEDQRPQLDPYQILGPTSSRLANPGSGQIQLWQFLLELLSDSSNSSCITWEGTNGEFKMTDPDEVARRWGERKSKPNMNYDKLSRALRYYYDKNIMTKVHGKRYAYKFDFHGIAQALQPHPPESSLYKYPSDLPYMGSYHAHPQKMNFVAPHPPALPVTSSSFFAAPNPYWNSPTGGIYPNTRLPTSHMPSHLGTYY
Outline: as §1

ELF1 = ELF1 (Homo sapiens, UniProt P32519 1-619)
Outline: as §1

EHF = target: T5, EHF (Homo sapiens, UniProt Q9NZC4 1-300)
T5 sequence: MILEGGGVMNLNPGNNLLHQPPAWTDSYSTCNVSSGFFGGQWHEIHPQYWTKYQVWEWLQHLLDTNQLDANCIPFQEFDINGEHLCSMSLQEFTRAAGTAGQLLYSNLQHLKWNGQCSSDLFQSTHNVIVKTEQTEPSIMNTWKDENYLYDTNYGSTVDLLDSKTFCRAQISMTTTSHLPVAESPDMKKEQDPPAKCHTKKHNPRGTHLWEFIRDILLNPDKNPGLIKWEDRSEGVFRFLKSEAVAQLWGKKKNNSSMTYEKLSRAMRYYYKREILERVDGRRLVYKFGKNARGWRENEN
Outline: as §1

SPI1 = SPI1 (Homo sapiens, UniProt P17947 1-270)
Outline: as §1

SPIB = SPIB (Homo sapiens, UniProt Q01892 1-262)
Outline: as §1

ELK3 = target: T6, ELK3 (Homo sapiens, UniProt P41970 1-407)
T6 sequence: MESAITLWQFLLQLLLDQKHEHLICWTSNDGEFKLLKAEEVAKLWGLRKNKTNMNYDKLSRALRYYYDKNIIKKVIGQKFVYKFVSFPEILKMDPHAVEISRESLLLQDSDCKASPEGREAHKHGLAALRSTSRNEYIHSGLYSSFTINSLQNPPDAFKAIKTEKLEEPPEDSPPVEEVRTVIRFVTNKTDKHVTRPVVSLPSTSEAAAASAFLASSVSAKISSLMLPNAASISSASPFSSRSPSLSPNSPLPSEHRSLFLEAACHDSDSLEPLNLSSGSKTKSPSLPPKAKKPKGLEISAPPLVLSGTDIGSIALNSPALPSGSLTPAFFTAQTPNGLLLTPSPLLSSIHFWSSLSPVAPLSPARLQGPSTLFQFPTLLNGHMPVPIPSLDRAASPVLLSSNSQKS
Outline: as §1

FEV = target: T7, FEV (Homo sapiens, UniProt Q99581 1-238)
T7 sequence: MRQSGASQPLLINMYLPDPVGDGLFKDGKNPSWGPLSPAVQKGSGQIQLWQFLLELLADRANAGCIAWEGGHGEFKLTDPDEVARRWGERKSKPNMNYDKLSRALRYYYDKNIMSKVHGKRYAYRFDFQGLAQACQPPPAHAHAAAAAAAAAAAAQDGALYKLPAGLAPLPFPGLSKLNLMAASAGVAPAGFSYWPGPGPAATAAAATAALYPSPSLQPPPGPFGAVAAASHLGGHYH
Outline: as §1

ETV5 = ETV5 (Homo sapiens, UniProt P41161 1-510)
Outline: as §1

SPIC = target: T8, SPIC (Homo sapiens, UniProt Q8N5J4 1-248)
T8 sequence: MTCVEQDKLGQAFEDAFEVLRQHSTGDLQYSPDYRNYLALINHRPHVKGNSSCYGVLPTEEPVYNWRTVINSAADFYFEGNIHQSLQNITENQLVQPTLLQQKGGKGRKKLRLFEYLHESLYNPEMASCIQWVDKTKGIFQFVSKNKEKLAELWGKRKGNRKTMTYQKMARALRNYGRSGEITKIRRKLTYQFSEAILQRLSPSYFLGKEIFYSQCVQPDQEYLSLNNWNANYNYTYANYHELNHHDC
Outline: as §1

ELF4 = ELF4 (Homo sapiens, UniProt Q99607 1-663)
Outline: as §1

ELK4 = target: T9, ELK4 (Homo sapiens, UniProt P28324-2 1-405)
T9 sequence: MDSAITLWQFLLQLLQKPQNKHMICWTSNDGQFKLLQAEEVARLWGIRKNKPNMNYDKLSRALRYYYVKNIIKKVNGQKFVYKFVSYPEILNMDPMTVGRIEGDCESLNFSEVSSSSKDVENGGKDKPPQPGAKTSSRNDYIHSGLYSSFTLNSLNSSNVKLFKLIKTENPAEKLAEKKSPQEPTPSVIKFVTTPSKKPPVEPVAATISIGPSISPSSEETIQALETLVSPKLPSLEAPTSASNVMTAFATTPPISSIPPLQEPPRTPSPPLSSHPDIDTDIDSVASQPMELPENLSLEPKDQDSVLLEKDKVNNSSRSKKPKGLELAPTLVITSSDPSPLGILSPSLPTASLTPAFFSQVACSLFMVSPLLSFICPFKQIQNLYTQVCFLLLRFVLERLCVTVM
Outline: as §1

ETV2 = target: T10, ETV2 (Homo sapiens, UniProt O00321 1-342)
T10 sequence: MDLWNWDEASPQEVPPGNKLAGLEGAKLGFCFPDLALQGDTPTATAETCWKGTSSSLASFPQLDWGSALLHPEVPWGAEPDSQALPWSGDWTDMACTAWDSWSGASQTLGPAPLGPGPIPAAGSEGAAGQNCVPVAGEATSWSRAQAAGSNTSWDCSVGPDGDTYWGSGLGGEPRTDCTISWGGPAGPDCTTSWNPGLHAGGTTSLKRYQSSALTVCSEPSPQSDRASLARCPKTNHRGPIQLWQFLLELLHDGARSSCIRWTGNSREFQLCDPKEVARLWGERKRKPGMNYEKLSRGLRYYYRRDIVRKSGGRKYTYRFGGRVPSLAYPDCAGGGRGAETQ
Outline: as §1

ELF3 = target: T11, ELF3 (Homo sapiens, UniProt P78545 1-371)
T11 sequence: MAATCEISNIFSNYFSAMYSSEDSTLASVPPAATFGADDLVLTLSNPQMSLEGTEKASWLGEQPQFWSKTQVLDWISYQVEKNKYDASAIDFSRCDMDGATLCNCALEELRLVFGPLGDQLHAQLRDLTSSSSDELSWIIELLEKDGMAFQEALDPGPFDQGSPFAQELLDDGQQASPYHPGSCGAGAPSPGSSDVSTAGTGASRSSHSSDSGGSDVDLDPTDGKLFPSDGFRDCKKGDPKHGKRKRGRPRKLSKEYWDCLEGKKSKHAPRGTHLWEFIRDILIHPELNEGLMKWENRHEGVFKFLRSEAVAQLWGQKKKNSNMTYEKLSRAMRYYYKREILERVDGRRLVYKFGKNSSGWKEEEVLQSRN
Outline: as §1

CRX = CRX (Homo sapiens, UniProt O43186 1-299)
Outline: as §1

ETV1 = ETV1 (Homo sapiens, UniProt P50549 1-477)
Outline: as §1

Sequence of ELF4 (Q99607 whole entry): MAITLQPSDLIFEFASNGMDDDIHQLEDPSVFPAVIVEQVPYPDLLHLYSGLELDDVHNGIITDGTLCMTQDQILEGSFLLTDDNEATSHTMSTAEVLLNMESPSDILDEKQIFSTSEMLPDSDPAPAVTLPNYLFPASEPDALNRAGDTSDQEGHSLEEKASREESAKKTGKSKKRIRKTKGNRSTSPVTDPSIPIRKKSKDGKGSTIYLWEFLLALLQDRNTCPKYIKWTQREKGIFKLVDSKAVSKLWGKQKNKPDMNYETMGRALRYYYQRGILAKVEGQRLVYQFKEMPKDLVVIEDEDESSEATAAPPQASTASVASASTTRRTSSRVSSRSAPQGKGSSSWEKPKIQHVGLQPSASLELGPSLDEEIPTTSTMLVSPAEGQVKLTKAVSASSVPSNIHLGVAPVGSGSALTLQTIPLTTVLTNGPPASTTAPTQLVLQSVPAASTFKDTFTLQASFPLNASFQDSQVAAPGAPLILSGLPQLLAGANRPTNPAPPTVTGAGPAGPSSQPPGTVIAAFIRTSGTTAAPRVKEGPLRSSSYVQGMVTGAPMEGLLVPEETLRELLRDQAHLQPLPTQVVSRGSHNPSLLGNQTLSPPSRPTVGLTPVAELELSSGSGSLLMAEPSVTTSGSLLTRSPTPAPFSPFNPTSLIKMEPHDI
Sequence of ELF1 (P32519 whole entry): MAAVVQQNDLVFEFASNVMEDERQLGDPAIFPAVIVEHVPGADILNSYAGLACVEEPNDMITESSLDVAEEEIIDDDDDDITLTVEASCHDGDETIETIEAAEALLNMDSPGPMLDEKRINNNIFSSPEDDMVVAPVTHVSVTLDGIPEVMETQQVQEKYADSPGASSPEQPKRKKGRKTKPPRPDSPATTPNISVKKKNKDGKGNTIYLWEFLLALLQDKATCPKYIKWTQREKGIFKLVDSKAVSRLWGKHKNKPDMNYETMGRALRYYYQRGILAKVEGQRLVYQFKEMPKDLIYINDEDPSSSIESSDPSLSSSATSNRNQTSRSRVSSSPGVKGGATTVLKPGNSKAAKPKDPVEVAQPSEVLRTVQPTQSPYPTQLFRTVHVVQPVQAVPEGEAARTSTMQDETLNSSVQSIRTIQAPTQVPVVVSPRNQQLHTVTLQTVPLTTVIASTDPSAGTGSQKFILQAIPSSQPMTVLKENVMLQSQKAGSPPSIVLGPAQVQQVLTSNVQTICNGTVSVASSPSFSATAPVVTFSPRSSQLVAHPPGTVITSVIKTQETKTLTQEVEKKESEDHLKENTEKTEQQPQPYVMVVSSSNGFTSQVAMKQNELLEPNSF
Sequence of SPIB (Q01892 whole entry): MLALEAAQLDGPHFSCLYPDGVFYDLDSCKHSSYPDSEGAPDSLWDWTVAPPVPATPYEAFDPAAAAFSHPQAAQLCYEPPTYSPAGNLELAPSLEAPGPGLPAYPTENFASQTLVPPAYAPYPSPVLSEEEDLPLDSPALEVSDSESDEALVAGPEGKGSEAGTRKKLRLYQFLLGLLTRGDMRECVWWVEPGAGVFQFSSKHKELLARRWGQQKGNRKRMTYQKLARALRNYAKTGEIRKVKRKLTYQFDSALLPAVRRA
Sequence of ETV5 (P41161 whole entry): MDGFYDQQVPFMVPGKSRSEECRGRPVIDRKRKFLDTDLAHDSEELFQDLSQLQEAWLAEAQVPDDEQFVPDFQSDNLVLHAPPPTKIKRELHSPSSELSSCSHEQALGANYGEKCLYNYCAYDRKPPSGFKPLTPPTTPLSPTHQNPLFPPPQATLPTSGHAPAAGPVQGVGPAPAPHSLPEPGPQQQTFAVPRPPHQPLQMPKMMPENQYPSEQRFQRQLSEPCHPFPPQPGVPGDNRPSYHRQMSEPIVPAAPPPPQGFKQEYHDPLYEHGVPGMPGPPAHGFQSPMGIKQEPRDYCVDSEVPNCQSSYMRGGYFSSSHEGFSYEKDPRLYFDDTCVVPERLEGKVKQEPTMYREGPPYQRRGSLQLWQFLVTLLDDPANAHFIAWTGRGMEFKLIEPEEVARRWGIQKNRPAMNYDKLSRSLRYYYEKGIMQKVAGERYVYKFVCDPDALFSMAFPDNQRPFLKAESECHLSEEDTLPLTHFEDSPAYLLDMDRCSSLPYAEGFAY
Sequence of ETV1 (P50549 whole entry): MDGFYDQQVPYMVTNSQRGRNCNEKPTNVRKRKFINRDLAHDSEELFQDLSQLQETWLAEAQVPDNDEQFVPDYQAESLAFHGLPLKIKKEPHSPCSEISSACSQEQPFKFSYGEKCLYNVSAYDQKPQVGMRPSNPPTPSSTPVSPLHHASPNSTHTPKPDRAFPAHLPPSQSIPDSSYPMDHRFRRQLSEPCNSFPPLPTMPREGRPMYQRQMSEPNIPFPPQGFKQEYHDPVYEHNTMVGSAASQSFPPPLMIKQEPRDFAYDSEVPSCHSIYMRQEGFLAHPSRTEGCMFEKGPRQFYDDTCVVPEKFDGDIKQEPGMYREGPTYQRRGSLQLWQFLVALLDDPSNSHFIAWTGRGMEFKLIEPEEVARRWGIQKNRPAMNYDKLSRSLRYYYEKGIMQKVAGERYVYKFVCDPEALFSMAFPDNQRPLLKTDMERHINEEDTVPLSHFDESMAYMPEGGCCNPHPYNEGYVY
Sequence of CRX (O43186 whole entry): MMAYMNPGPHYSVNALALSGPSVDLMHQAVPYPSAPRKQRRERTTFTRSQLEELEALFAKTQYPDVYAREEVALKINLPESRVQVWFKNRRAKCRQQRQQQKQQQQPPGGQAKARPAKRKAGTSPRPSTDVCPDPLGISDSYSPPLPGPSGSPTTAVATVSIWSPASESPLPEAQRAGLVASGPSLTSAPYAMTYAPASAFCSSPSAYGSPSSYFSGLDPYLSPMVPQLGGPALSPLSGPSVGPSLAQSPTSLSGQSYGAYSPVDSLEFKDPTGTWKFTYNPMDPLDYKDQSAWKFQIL

Sequence	binding signal (FLI1)	binding signal (ELK1)	binding signal (GABPA)	binding signal (ERG)	binding signal (ELF1)	binding signal (EHF)	binding signal (SPI1)	binding signal (SPIB)	binding signal (ELK3)	binding signal (FEV)	binding signal (ETV5)	binding signal (SPIC)	binding signal (ELF4)	binding signal (ELK4)	binding signal (ETV2)	binding signal (ELF3)	binding signal (CRX)	binding signal (ETV1)
ACCCCG	1.24 fold enrichment (6-mer frequency, TF over GST control)	1.3 fold enrichment (6-mer frequency, TF over GST control)	1.29 fold enrichment (6-mer frequency, TF over GST control)	1.24 fold enrichment (6-mer frequency, TF over GST control)	1.31 fold enrichment (6-mer frequency, TF over GST control)	1.27 fold enrichment (6-mer frequency, TF over GST control)	1.14 fold enrichment (6-mer frequency, TF over GST control)	1.3 fold enrichment (6-mer frequency, TF over GST control)	1.21 fold enrichment (6-mer frequency, TF over GST control)	1.25 fold enrichment (6-mer frequency, TF over GST control)	1.27 fold enrichment (6-mer frequency, TF over GST control)	1.38 fold enrichment (6-mer frequency, TF over GST control)	1.33 fold enrichment (6-mer frequency, TF over GST control)	1.29 fold enrichment (6-mer frequency, TF over GST control)	1.21 fold enrichment (6-mer frequency, TF over GST control)	1.22 fold enrichment (6-mer frequency, TF over GST control)	1.02 fold enrichment (6-mer frequency, TF over GST control)	1.22 fold enrichment (6-mer frequency, TF over GST control)
CAATAG	1.07 fold enrichment (6-mer frequency, TF over GST control)	1.07 fold enrichment (6-mer frequency, TF over GST control)	1.22 fold enrichment (6-mer frequency, TF over GST control)	1.04 fold enrichment (6-mer frequency, TF over GST control)	1.07 fold enrichment (6-mer frequency, TF over GST control)	1.13 fold enrichment (6-mer frequency, TF over GST control)	1.04 fold enrichment (6-mer frequency, TF over GST control)	1.08 fold enrichment (6-mer frequency, TF over GST control)	1.13 fold enrichment (6-mer frequency, TF over GST control)		1.11 fold enrichment (6-mer frequency, TF over GST control)	1.07 fold enrichment (6-mer frequency, TF over GST control)	1.09 fold enrichment (6-mer frequency, TF over GST control)	1.15 fold enrichment (6-mer frequency, TF over GST control)	1.01 fold enrichment (6-mer frequency, TF over GST control)	1.2 fold enrichment (6-mer frequency, TF over GST control)		1.02 fold enrichment (6-mer frequency, TF over GST control)
TTGGGC	1.03 fold enrichment (6-mer frequency, TF over GST control)	1.07 fold enrichment (6-mer frequency, TF over GST control)	1.01 fold enrichment (6-mer frequency, TF over GST control)	1.07 fold enrichment (6-mer frequency, TF over GST control)	1.03 fold enrichment (6-mer frequency, TF over GST control)	1.1 fold enrichment (6-mer frequency, TF over GST control)	1.2 fold enrichment (6-mer frequency, TF over GST control)	1.1 fold enrichment (6-mer frequency, TF over GST control)	1.21 fold enrichment (6-mer frequency, TF over GST control)	1.13 fold enrichment (6-mer frequency, TF over GST control)	1.12 fold enrichment (6-mer frequency, TF over GST control)	1.07 fold enrichment (6-mer frequency, TF over GST control)	1.1 fold enrichment (6-mer frequency, TF over GST control)	1.05 fold enrichment (6-mer frequency, TF over GST control)	1.15 fold enrichment (6-mer frequency, TF over GST control)	1.18 fold enrichment (6-mer frequency, TF over GST control)	1.03 fold enrichment (6-mer frequency, TF over GST control)	1.13 fold enrichment (6-mer frequency, TF over GST control)
